Inconclusive results are not listed. A number with no mark means an inactive call. Active and inactive are the calls of the source. Calls follow the shape of the dose curve; as a rule, active = well fitted inhibition curve with a large enough effect; inconclusive = small, poorly fitted or top-dose-only effect; inactive = flat fitted curve, though single readings scatter. Where a SMILES comes first, the peptide text is derived from it. [ ]: non-standard residue; d: D form. Ala(indol-2-yl) = N[C@@H](Cc1cc2ccccc2[nH]1)C(=O)O; Aib = CC(C)(N)C(=O)O
% is scaled to controls: 0 for no effect and ±100 for the full control effect; potency is read from the fitted curve at half-maximal effect.

This assay concerns HaCat. The assay can be described thus: Cytotoxic Profiling of Annotated Libraries Using Quantitative High-Throughput Screening (AID 1296008). Also: nearly all actives have a fitted effect of over 60% in size. Particulars: Five cell lines viability, CellTiter-Glo ATP luminescence, 48-72 h; max response: hits give low values. In outline: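 Cells exposed to compounds for 48 or 72 hr at 37 degrees Celsius. Viability read as ATP-coupled luminescence with CellTiter-Glo after 10 min at room temperature.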
Consider `O=C(OC[C@H]1O[C@@H](Oc2ccc(O)cc2CO)[C@H](O)[C@@H](O)[C@@H]1O)c1ccccc1`, for which the max response is -28.3%. For the compound `CC(=O)O[C@@H]1[C@@H](O)[C@H]2O[C@@H]3C=C(C)[C@@H](O)C[C@]3(CO)[C@]1(C)[C@]21CO1`, the Potency was 3600 nM (active). Take `COc1cc2c(c(OC)c1OC)-c1ccc(SC)c(=O)cc1[C@@H](NC(C)=O)CC2`: the max response was 4.59%. Take `CC(C)(NC(=O)[C@@H](N)Cc1ccc(O)cc1)C(=O)N[C@@H](Cc1cc2ccccc2[nH]1)C(=O)N[C@@H](Cc1ccccc1)C(=O)O` (H-Y[Aib][Ala(indol-2-yl)]F-OH): the max response is -4.8%. Consider `C=C1[C@@H](C)[C@H]2[C@H](Cc3ccccc3)NC(=O)[C@]23[C@H](OC(C)=O)/C=C/[C@](C)(O)C(=O)[C@@H](C)C/C=C/[C@H]3[C@@H]1O`, for which the Potency is 23100 nM (active). Turning to `COc1ccc2c3c([nH]c2c1)C(C=C(C)C)N1C(=O)C2CCCN2C(=O)C1C3` (stereo not drawn), the max response is -17.6%.

`C[C@@H]1C[C@@H](O)[C@]2(O)O[C@@H]3C[C@@]4(C=O)C(CC[C@@H]5C4CC[C@]4(C)[C@@](O)(C6=CC(=O)OC6)CC[C@]54O)C[C@H]3OC2O1` (stereo partly drawn): the Potency is 5020 nM (active).

Regarding `CC(=O)OC[C@]12C[C@H](OC(=O)CC(C)C)C(C)=C[C@H]1O[C@@H]1[C@H](O)[C@@H](OC(C)=O)[C@@]2(C)[C@@]12CO2`, the Potency was 224 nM (active).

Consider `CC[C@H](C)[C@H](NC(=O)[C@H]1CCCCN1C)C(=O)N(COC(=O)CC(C)C)[C@H](C[C@@H](OC(C)=O)c1nc(C(=O)N[C@@H](Cc2ccc(O)cc2)C[C@H](C)C(=O)O)cs1)C(C)C`, for which the max response was -10.6%. As for `CN[C@@H]1C[C@H]2O[C@@](C)([C@@H]1OC)n1c3ccccc3c3c4c(c5c6ccccc6n2c5c31)C(=O)NC4`, the Potency is 184 nM (active). On to `CC1=C[C@H]2O[C@@H]3C[C@H]4OC(=O)/C=C/C=C/C(=O)OCC/C(C)=C/C(=O)OC[C@@]2(CC1)[C@]4(C)[C@]31CO1`, for which the Potency was 112 nM (active). For `CC(=O)OC[C@]12C[C@H](OC(=O)CC(C)C)C(C)=C[C@H]1O[C@@H]1[C@H](O)[C@@H](O)[C@@]2(C)[C@]12CO2`, the Potency was 252 nM (active). Consider `CC(=O)OC[C@]12C[C@H](OC(=O)CC(C)C)C(C)=C[C@H]1O[C@@H]1[C@H](O)C[C@@]2(C)[C@]12CO2`, for which the Potency is 6320 nM (active). Still for that read-out and setting: then `COC1CC(O[C@H]2CC[C@]3(C)C4CC[C@]5(C)[C@@H](C6=CC(=O)OC6)[C@@H](OC(C)=O)C[C@]5(O)C4CC[C@@H]3C2)OC(C)C1O[C@@H]1O[C@H](CO)[C@@H](O)[C@H](O)[C@H]1O` (stereo partly drawn), with 1720 nM (active). Turning to `Cc1c(Cl)c(OCC(=O)N2CCN(C)CC2)nc2sc(C(=O)NC3CC3)c(N)c12`, the max response was -0.624%. With `CO[C@H]1[C@H](O)[C@H](O[C@H]2CC[C@]3(C=O)C4CC[C@]5(C)[C@H](C6=CC(=O)OC6)CC[C@]5(O)C4CC[C@@H]3C2)O[C@@H](C)[C@@H]1O` (stereo partly drawn), the Potency is 126 nM (active). On to `C[C@H]1O[C@@H](O[C@H]2CC[C@]3(C=O)C4CC[C@]5(C)[C@@H](C6=CC(=O)OC6)CC[C@]5(O)[C@@H]4CC[C@]3(O)C2)C[C@@H](O)[C@@H]1O` (stereo partly drawn), for which the Potency is 502 nM (active). As for `COC1CC(O[C@H]2CC[C@]3(C=O)C4CC[C@]5(C)[C@@H](C6=CC(=O)OC6)CC[C@]5(O)[C@@H]4CC[C@@H]3C2)OC(C)C1O[C@@H]1O[C@H](CO)[C@@H](O[C@@H]2O[C@H](CO)[C@@H](O)[C@H](O)[C@H]2O)[C@H](O)[C@H]1O` (stereo partly drawn), the Potency is 873 nM (active).

For the compound `C[C@]12CC[C@H](O)C[C@H]1CC[C@@H]1[C@@H]2[C@H](O)C[C@]2(C)[C@@H](c3ccc(=O)oc3)CC[C@]12O`, the Potency was 146 nM (active). On the same count and under the same terms, to `C[C@H]1O[C@@H](O[C@H]2CC[C@]3(CO)C4CC[C@]5(C)[C@@H](C6=CC(=O)OC6)CC[C@]5(O)[C@@H]4CC[C@H]3C2)[C@H](O)[C@H](O)[C@@H]1O[C@@H]1O[C@H](CO)[C@@H](O)[C@H](O)[C@H]1O` (stereo partly drawn) belongs 5440 nM (active); to `CC1=C[C@H]2O[C@@H]3[C@H](O)[C@@H](O)[C@](C)([C@@]2(CO)C[C@@H]1O)[C@]31CO1`, 7310 nM (active). Take `C[C@H]1O[C@@H](n2cnc3c(N)ncnc32)C[C@@H]1O`: the max response is 3.49%.

As to `OCc1nnc2n1-c1ccc(Cl)cc1C(c1ccccc1Cl)=NC2`, the max response is -38%.

These data come from PubChem BioAssay (NCATS).
